Structures are written as SMILES. Several values for one entry are separate records, joined by “and”; a condition that tells them apart may be missing. Equal entries are not always repeated. Inconclusive results are not listed. More than one record can exist for a structure, and the calls need not agree. Activity calls are given as the source filed them. How the source made its calls: active means hit-call score of the fitted dose curve at least 0.9, where 1 is the maximum; inconclusive means response in the unintended direction; inactive means score below 0.9.

This passage reports AC50 and outcome results from PubChem BioAssay (EPA / NIEHS).

Sequence of chicken Estrogen Receptor (ERa), ESR1 (gene 396099) (P06212 whole entry, looked up, the tested form may be a part): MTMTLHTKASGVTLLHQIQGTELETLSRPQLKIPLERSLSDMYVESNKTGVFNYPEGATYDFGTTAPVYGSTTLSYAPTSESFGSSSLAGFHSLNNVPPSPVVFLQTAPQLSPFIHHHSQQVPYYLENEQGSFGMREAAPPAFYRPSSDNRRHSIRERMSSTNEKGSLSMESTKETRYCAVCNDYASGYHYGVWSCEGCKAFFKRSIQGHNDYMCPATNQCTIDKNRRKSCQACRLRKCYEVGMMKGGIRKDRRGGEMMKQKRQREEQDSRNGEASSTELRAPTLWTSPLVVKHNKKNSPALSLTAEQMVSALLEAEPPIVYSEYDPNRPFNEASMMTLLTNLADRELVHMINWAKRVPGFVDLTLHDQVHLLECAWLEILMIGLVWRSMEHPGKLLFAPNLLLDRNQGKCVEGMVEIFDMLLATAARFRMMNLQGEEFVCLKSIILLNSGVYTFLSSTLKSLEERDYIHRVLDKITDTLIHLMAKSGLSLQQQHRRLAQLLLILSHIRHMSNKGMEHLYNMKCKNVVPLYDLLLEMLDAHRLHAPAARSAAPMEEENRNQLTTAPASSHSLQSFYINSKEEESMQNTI

The first experiment addresses chicken Estrogen Receptor (ERa), ESR1 (gene 396099) (UniProt P06212). As to the kind of experiment: ATG_chERa_XSP2: Attagene TRANS-FACTORIAL Multi-Species (XSP2) HepG2 Assay for chicken Estrogen Receptor (ERa) (AID 2283817).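 Further: actives raise reporter signal above DMSO so AC50 reflects ER activation.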 Summed up: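 Transiently transfected HepG2 cells expressing chimeric chicken ERa-GAL4 reporter units, dosed 24 h with 3 nM 6-alpha-fluorotestosterone and 1.5 nM norgestrel present. Reporter mRNA measured by RT-PCR and capillary electrophoresis; gain-of-signal fitted relative to DMSO.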
In the case of `c1ccc2c(c1)Nc1ccccc1S2`, the half-maximal activity concentration (AC50) is 11.3 µM (active) and 4.72 µM (active).

Turning to `O=S(=O)(c1ccc(O)cc1)c1ccc(O)cc1`, the AC50 is 2.24 µM (active) and 2.5 µM (active).

As to `CC(C)(C)c1ccc(O)cc1`, the AC50 was 4.76 µM (active) and 6.06 µM (active).

On to `CCC(C)(C)c1ccc(O)cc1`, for which the AC50 is 3.58 µM (active) and 2.33 µM (active).

For `CCCCc1ccc(O)cc1`, the AC50 is 3.21 µM (active) and 1.79 µM (active).

As for `O=P(Oc1ccccc1)(Oc1ccccc1)Oc1ccccc1`, the result was inactive.

In the next experiment the test system is zebrafish Estrogen Receptor (ER2a), gene 317734. As to the kind of experiment: ATG_zfER2a_XSP2: Attagene TRANS-FACTORIAL Multi-Species (XSP2) HepG2 Assay for zebrafish Estrogen Receptor (ER2a) (AID 2283818).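 Further: hits raise reporter mRNA so AC50 reflects activation of zebrafish ER2a.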 The procedure, abridged: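 HepG2 cells transiently transfected with GAL4-UAS reporter units and chimeric zebrafish ER2a-Gal4, exposed 24 h; medium contains 3 nM 6-alpha-fluorotestosterone and 1.5 nM norgestrel. Reporter mRNA quantified by RT-PCR, HpaI digestion, capillary electrophoresis; gain versus DMSO.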
As to `c1ccc2c(c1)Nc1ccccc1S2`, the AC50 was 19 µM (active) and 6.16 µM (active).

As to `O=S(=O)(c1ccc(O)cc1)c1ccc(O)cc1`, the AC50 was 5.32 µM (active) and 3.79 µM (active).

As to `CC(C)(C)c1ccc(O)cc1`, the outcome was inactive.

As for `CCC(C)(C)c1ccc(O)cc1`, the outcome was inactive.

Take `CCCCc1ccc(O)cc1`: the AC50 was 6.3 µM (active) and 1.66 µM (active).

In the case of `O=P(Oc1ccccc1)(Oc1ccccc1)Oc1ccccc1`, the call was inactive.

In another experiment the test system is chicken Androgen Receptor (AR), gene 422165. As to the kind of experiment: ATG_chAR_XSP2: Attagene TRANS-FACTORIAL Multi-Species (XSP2) HepG2 Assay for chicken Androgen Receptor (AR) (AID 2283819).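 Further: hits raise reporter mRNA above DMSO so potency is for activation.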 The procedure, abridged: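 HepG2 cells transiently transfected with chicken AR–GAL4 chimeric reporter constructs, stimulated with 3 nM 6-alpha-fluorotestosterone plus 1.5 nM norgestrel, dosed 24 h. Reporter mRNA quantified by RT-PCR and capillary electrophoresis; gain of signal fitted versus DMSO.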
On to `O=S(=O)(c1ccc(O)cc1)c1ccc(O)cc1`, for which the AC50 is 27.1 µM (active) and the result was inactive.

`CCC(C)(C)c1ccc(O)cc1`: the outcome was inactive.

For the compound `O=P(Oc1ccccc1)(Oc1ccccc1)Oc1ccccc1`, the compound was called inactive.

The test system of the next experiment is frog Estrogen Receptor (ER), gene 398734. As to the kind of experiment: ATG_frER1_XSP2: Attagene TRANS-FACTORIAL Multi-Species (XSP2) HepG2 Assay for frog Estrogen Receptor (ER) (AID 2283821).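 Further: hits raise reporter mRNA above DMSO baseline so potency means agonist or activator.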 Summed up: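 HepG2 cells transiently transfected with GAL4-UAS reporter units expressing a chimeric frog ER-Gal4 protein; 24 h exposure. Reporter mRNA quantified by RT-PCR, fluorescent labelling and capillary electrophoresis; gain of signal fitted against DMSO baseline.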
For `c1ccc2c(c1)Nc1ccccc1S2`, the AC50 is 14.7 µM (active) and 13.2 µM (active).

`O=S(=O)(c1ccc(O)cc1)c1ccc(O)cc1`: the AC50 is 2.94 µM (active) and 894 nM (active).

In the case of `CC(C)(C)c1ccc(O)cc1`, the AC50 is 26.6 µM (active) and the compound was called inactive.

Consider `CCC(C)(C)c1ccc(O)cc1`, for which the AC50 was 25.9 µM (active) and 2.38 µM (active).

`CCCCc1ccc(O)cc1`: the AC50 is 1.96 µM (active) and 1.08 µM (active).

In another experiment the test system is zebrafish Estrogen Receptor (ER2b), gene 317733. As to the kind of experiment: ATG_zfER2b_XSP2: Attagene TRANS-FACTORIAL Multi-Species (XSP2) HepG2 Assay for zebrafish Estrogen Receptor (ER2b) (AID 2283823).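 Further: fitted upward as reporter gain over DMSO so potency reflects activation.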 As for the experimental part:
ATG_XSP2_multi-species_TRANS is a cell-based, multiplexed assay created by modifying the existing Attagene TRANS-FACTORIAL system to include a panel of nuclear receptors from some or all the following species: human (Homo sapiens), mouse (Mus musculus), frog (Xenopus laevis), zebrafish (Danio rerio), chicken (Gallus gallus), and turtle (Chrysemys picta). The ECOTOX-FACTORIAL format uses HepG2, a human liver cell line, with measurements taken at 24 hours after chemical dosing in a 24-well plate. Xsp2 included 3 nM 6-alpha-fluorotestosterone and 1.5 nM norgestrel to stimulate the androgen receptor.ATG_zfER2b_XSP2 is one of 29 assay components measured or calculated from the ATG_XSP2_multi-species_TRANS assay. It is designed to make measurements of mRNA induction, a form of inducible reporter, as detected with fluorescence intensity signals by Reverse transcription polymerase chain reaction (RT-PCR) and Capillary electrophoresis technology.The assay endpoint ATG_zfER2b_XSP2 was analyzed in the positive analysis fitting direction relative to DMSO as the negative control and baseline of activity. Using a type of inducible reporter, measures of mRNA for gain-of-signal activity can be used to understand the reporter gene at the transcription factor-level as they relate to the gene ER. Furthermore, this assay endpoint can be referred to as a primary readout, because this assay has produced multiple assay endpoints where this one serves a reporter gene function. To generalize the intended target to other relatable targets, this assay endpoint is annotated to the nuclear receptor intended target family, where the subfamily is steroidal.
Human liver HepG2 cells are transiently transfected with multiple reporter transcription units (MRTUs) in 6-well plates using FuGene 6 reagent (Roche; 3 ml FuGene/1 mg DNA). The MRTU constructs are regulated by a cis-regulating element (promoter). […] A major difference between the CIS and TRANS system is that in CIS activities of endogenous TFs are measured, whereas the TRANS assay evaluates changes in activities of exogenous, chimeric NR-Gal4 proteins. […] At the end of 24 hour incubation, total RNA was isolated using TriZol reagent (Invitrogen). The isolated RNA is then reverse-transcribed using oligo(dT) primer and Mo-MLV reverse transcriptase (Invitrogen) with DNAse I (Ambion) treatment for 30 min. The one-tenth of the produced cDNA was amplified by PCR using Taq DNA polymerase (Invitrogen) and two reporter sequence-specific primers. The PCR products were fluorescently labeled by primer extension with 6-arboxyfluorescein (6-FAM) 5'-labeled reporter sequence-specific primer (2 min at 95 C, 20 s at 68 C and 10 min at 72 C) and these products were digested with 5U of HpaI (New England Biolabs) for 2h at 37 C. The fragments were purified using Qiaquick PCR columns (Qiagen), analyzed on an ABI 3130xL genetic analyzer (Applied Biosystems) with peak positions identified by using a set of X-rhodamine (ROX)-labeled MapMarker1000 molecular weight standards (BioVentures). The raw capillary electrophoresis data was processed using Attagraph software (Attagene).
For the compound `c1ccc2c(c1)Nc1ccccc1S2`, the AC50 was 52.1 µM (active) and 27.9 µM (active).

`O=S(=O)(c1ccc(O)cc1)c1ccc(O)cc1`: the AC50 was 6.5 µM (active) and 3.07 µM (active).

For the compound `CC(C)(C)c1ccc(O)cc1`, the concentration at half-maximal activity (AC50) is 34.3 µM (active) and 13.7 µM (active).

`CCC(C)(C)c1ccc(O)cc1`: the AC50 is 13.9 µM (active) and 3.03 µM (active).

For `CCCCc1ccc(O)cc1`, the AC50 was 12.5 µM (active) and 5.32 µM (active).

Regarding `O=P(Oc1ccccc1)(Oc1ccccc1)Oc1ccccc1`, the concentration at half-maximal activity (AC50) was 7.88 µM (active).

Broadly, the AC50 is the concentration giving half of the maximal activity seen.
